The values that follow come from the supplement of paper PMC6555819.

Common to all, as to experiment: PBM binding z-score (relative to random genomic background probes); higher = stronger binding; sequences stand for … in GC…GCGATTGACAGCGTAGAATGAAGG
The subject of experiment [1] is PPARg:RXRa DBDmut IVT, anti-RXR (DBD mutation: RXRa K156A/R161A, NR concentration 270 nM, RXRa partner concentration 90 nM). The method, boiled down: (§1)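 Binding buffer was PBS pH 7.4 with 2% milk, 0.02% Triton X-100, 1 mM DTT, 0.2 mg/mL BSA and 0.4 mg/ml salmon testes DNA. In it, ligand-free nuclear receptor dimers were incubated 1 h on custom Agilent 4×180K protein-binding microarrays carrying double-stranded probes. Antibodies against each partner (one per run) detected binding, and z-scores were calculated against random background probes after regression normalization of scanned fluorescence.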

Experiment [2] relates to PPARg:RXRa IVT, anti-PPARg (NR concentration 270 nM, RXRa partner concentration 90 nM). The method, boiled down: as §1
Experiment [3] deals with PPARg DBDmut:RXRa IVT, anti-PPARg (DBD mutation: PPARg1 K132A/R137A, NR concentration 270 nM, RXRa partner concentration 90 nM). The method, boiled down: as §1
For experiment [4], the system named is PPARg DBDmut IVT, anti-PPARg (DBD mutation: PPARg1 K132A/R137A, NR concentration 270 nM). The method, boiled down:
as §1

Experiment [5] has as its system PPARg homodimer (NR concentration 180 nM). The gist of the method: as §1
For experiment [6], the system named is PXR:RXRa (NR concentration 270 nM, RXRa partner concentration 90 nM). The method, boiled down:
as §1

For experiment [7], the system named is PXR homodimer (NR concentration 270 nM). The method, boiled down: as §1
Experiment [8] concerns RARa:RXR (NR concentration 270 nM, RXRa partner concentration 90 nM). The gist of the method:
as §1

For experiment [9], the system named is RARa homodimer (NR concentration 270 nM). The method, boiled down: as §1
Experiment [10] has as its system RARb:RXRa (NR concentration 270 nM, RXRa partner concentration 90 nM). The gist of the method:
as §1

For experiment [11], the system named is RARb homodimer (NR concentration 270 nM). The gist of the method:
as §1

Experiment [12] relates to RARg:RXRa (NR concentration 270 nM, RXRa partner concentration 90 nM). The gist of the method:
as §1

In experiment [13] the test system is RARg homodimer (NR concentration 270 nM). The method, boiled down:
as §1

Experiment [14] relates to RXRa DBDmut IVT, anti-RXR (DBD mutation: RXRa K156A/R161A, NR concentration 90 nM). The gist of the method: as §1
Experiment [15] concerns RXRa homodimer (NR concentration 180 nM). The gist of the method:
as §1

For experiment [16], the system named is THRa:RXRa (NR concentration 90 nM, RXRa partner concentration 90 nM). The method, boiled down:
as §1

In experiment [17] the test system is THRa homodimer (NR concentration 90 nM). The method, boiled down: as §1
For experiment [18], the system named is VDR homodimer (NR concentration 270 nM). The method, boiled down: as §1

With TGATATAGGTAATACAGGTGAAAGTCGGCATCTA, the PBM binding z-score in experiment [1] was 4.32; in experiment [2] it was 4.45; in [3] it was 1.57; in [4], 1.13; in [5] it was 1.38; in [6], 0.409. Further, the PBM binding z-score in [7] stood at 0.476; in experiment [8] it was 0.69; in experiment [9], 0.77; in [10], 0.624; in [11], 0.513; in [12] it was 0.793. Further, the PBM binding z-score in experiment [13] was 0.583; in experiment [14] it was -0.27; in [15] it was 1.12; in experiment [16], 0.952; in experiment [17], 0.267; in experiment [18] it was 0.316.
GCATATAGGCAATACAAGGTGAAAGTCCGATTGT: the PBM binding z-score was 1.94 in experiment [1]; 1.46 in experiment [2]; 0.326 in experiment [3]; -0.0602 in experiment [4]; -0.222 in experiment [5]; 0.231 in [6]. Further, the PBM binding z-score in experiment [7] was 0.012; in experiment [8], 0.876; in [9] it was -0.301; in [10], 0.172; in [11], 0.688; in [12], 0.477. Further, the PBM binding z-score in experiment [13] is 0.305; in [14] it was 0.168; in experiment [15], 0.621; in experiment [16], 3.17; in experiment [17], 0.6; in experiment [18] it was -0.0976.
For ATCGAAAGGTCGTGGGGTGAGTATACAGAAAGGC, the PBM binding z-score in [1] worked out at 1.35; in experiment [2], 2.93; in [3], 1.62; in experiment [4], 1.78; in experiment [5] it was 2.39; in experiment [6] it was 4.24. The PBM binding z-score in experiment [7] was found to be 1.2; in [8], 4.98; in [9] it was 2.03; in [10] it was 4.47; in experiment [11], 3.6; in [12], 5.2. Further, the PBM binding z-score in experiment [13] was determined as 4.44; in experiment [14] it was 2.07; in experiment [15] it was 6.17; in experiment [16] it was 3.62; in experiment [17] it was 2.02; in experiment [18] it was 2.16.
Regarding CGAACTAGGTCAGAACAGGACAGTGATGGATGAT, the PBM binding z-score stood at 6.82 in experiment [1]; 7.04 in experiment [2]; 3.7 in [3]; 2.44 in experiment [4]; 1.38 in experiment [5]; 0.583 in experiment [6]. In addition, the PBM binding z-score in experiment [7] was determined as 0.0168; in [8], 1.39; in experiment [9], 0.336; in experiment [10], 2.66; in experiment [11], 2.11; in experiment [12] it was 2.39. Further, the PBM binding z-score was determined as 2.83 in experiment [13]; 0.564 in [14]; 1.13 in [15]; 3.48 in experiment [16]; 0.141 in [17]; 0.283 in [18].
For ATCTTTAGGTAACAAGTTCAGTGAAAGAGAGGAC, the PBM binding z-score in [1] was 2.13; in experiment [2], 1.75; in experiment [3], 1.64; in [4], 1.45; in experiment [5], 1.33; in [6], 1.95. For the same sequence, the PBM binding z-score in experiment [7] is 1.87; in experiment [8] it was 1.32; in experiment [9], 1.15; in experiment [10], 1.85; in experiment [11], 2.04; in [12], 1.56. The PBM binding z-score came to 1.48 in experiment [13]; 1.65 in experiment [14]; 0.993 in experiment [15]; 2.13 in [16]; 1.4 in experiment [17]; 2.79 in experiment [18].
ACTAGCAGGCCAATTTTGGGTCACTCAAACAAAG: the PBM binding z-score in experiment [1] was 1.13; in experiment [2] it was 1.84; in [3], 0.126; in experiment [4] it was -0.427; in experiment [5], 0.323; in experiment [6], 0.759. Moreover, the PBM binding z-score was -0.305 in experiment [7]; 1.38 in experiment [8]; -0.793 in experiment [9]; 1.45 in experiment [10]; 2.11 in experiment [11]; 1.59 in [12]. Moreover, the PBM binding z-score in experiment [13] was 1.25; in experiment [14] it was -0.264; in [15], 0.898; in [16] it was 2.34; in [17], 1.24; in experiment [18], -0.032.
In the case of CCTCGGAGGACAACAGCAGGTCAGAGCTGCCAGA, the PBM binding z-score in experiment [1] is 0.0913; in [2] it was -0.0313; in experiment [3] it was -0.897; in experiment [4], -1.32; in [5], 0.749; in [6], 0.458. Further, the PBM binding z-score in experiment [7] was -0.253; in experiment [8], 0.722; in experiment [9], 0.0209; in [10] it was 2.04; in [11], 2.46; in experiment [12] it was 2.16. In addition, the PBM binding z-score in experiment [13] worked out at 2.22; in experiment [14], 0.024; in [15], 0.692; in [16], 2.01; in experiment [17] it was 0.482; in experiment [18], 0.0855.
